{"source": "the supplement of paper PMC8728848", "binders": {"B1": {"name": "CD34 (Homo sapiens), P28906 (protein)", "chain": "MGSSHHHHHHSSGLVPRGSHMSTSLATSPTKPYTSSSPILSDIKAEIKCSGIREVKLTQGICLEQNKTSSCAEFKKDRGEGLARVLCGEEQADADAGAQVCSLLLAQSEVRPQCLLLVLANRTEISSKLQLMKKHQSDLKKLGILDFTEQDVASHQSYSQKT"}}, "assay_in_all_cases": "glycan array binding signal (z-score within array); higher = stronger binding", "details_in_all_cases": "glycan notation: IUPAC condensed, linker removed", "key": {"[1]": {"molecular_target": "GlcNAc(b1-3)Gal(b1-4)GlcNAc(b1-2)[GlcNAc(b1-3)Gal(b1-4)GlcNAc(b1-6)]Man(a1-6)[GlcNAc(b1-3)Gal(b1-4)GlcNAc(b1-2)Man(a1-3)]Man(b1-4)GlcNAc(b1-4)GlcNAc", "method_in_brief": "(§1)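 Arrays were curated from the Consortium for Functional Glycomics database, 3228 in total, and kept only where the protein sequence was available. Binding is expressed as a within-array Z-score. This score was averaged across arrays of the same protein sequence at different concentrations or buffers and across linkers, and negative values can be read as non-binding.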"}, "[2]": {"molecular_target": "GlcNAc(b1-3)Gal(b1-4)GlcNAc(b1-3)Gal(b1-4)GlcNAc", "method_in_brief": "as §1"}, "[3]": {"molecular_target": "GlcNAc(b1-4)GlcNAc(b1-4)GlcNAc(b1-4)GlcNAc(b1-4)GlcNAc", "method_in_brief": "as §1"}, "Kdn(a2-6)Gal(b1-4)GlcNAc": {"molecular_target": "Kdn(a2-6)Gal(b1-4)GlcNAc", "method_in_brief": "as §1"}, "[4]": {"molecular_target": "Man(a1-2)Man(a1-3)[Man(a1-6)]Man(a1-6)[Man(a1-2)Man(a1-3)]Man(b1-4)GlcNAc(b1-4)GlcNAc", "method_in_brief": "as §1"}, "MurNAc(b1-4)GlcNAc": {"molecular_target": "MurNAc(b1-4)GlcNAc", "method_in_brief": "as §1"}, "[5]": {"molecular_target": "Neu5Ac(a2-3)Gal(b1-3)GalNAc(b1-4)[Neu5Ac(a2-3)]Gal(b1-4)Glc", "method_in_brief": "as §1"}, "[6]": {"molecular_target": "Neu5Ac(a2-3)Gal(b1-3)GlcNAc(b1-2)Man(a1-3)[Neu5Ac(a2-3)Gal(b1-3)GlcNAc(b1-2)Man(a1-6)]Man(b1-4)GlcNAc(b1-4)GlcNAc", "method_in_brief": "as §1"}, "[7]": {"molecular_target": "Neu5Ac(a2-3)Gal(b1-3)GlcNAc6S", "method_in_brief": "as §1"}, "[8]": {"molecular_target": "Neu5Ac(a2-3)Gal(b1-3)[Fuc(a1-4)]GlcNAc(b1-3)Gal(b1-3)[Fuc(a1-4)]GlcNAc", "method_in_brief": "as §1"}, "[9]": {"molecular_target": "Neu5Ac(a2-3)Gal(b1-3)[Fuc(a1-4)]GlcNAc(b1-3)Gal(b1-4)[Fuc(a1-3)]GlcNAc", "method_in_brief": "as §1"}, "[10]": {"molecular_target": "Neu5Ac(a2-3)Gal(b1-4)GlcNAc(b1-2)Man", "method_in_brief": "as §1"}, "[11]": {"molecular_target": "Neu5Ac(a2-3)Gal(b1-4)GlcNAc(b1-3)Gal(b1-3)GlcNAc", "method_in_brief": "as §1"}, "[12]": {"molecular_target": "Neu5Ac(a2-3)Gal(b1-4)GlcNAc6S", "method_in_brief": "as §1"}, "[13]": {"molecular_target": "Neu5Ac(a2-3)Gal(b1-4)[Fuc(a1-3)]GlcNAc", "method_in_brief": "as §1"}, "[14]": {"molecular_target": "Neu5Ac(a2-3)[Neu5Ac(a2-6)]GalNAc", "method_in_brief": "as §1"}, "[15]": {"molecular_target": "Neu5Ac(a2-6)Gal(b1-4)GlcNAc(b1-2)Man(a1-6)[Gal(b1-4)GlcNAc(b1-2)Man(a1-3)]Man(b1-4)GlcNAc(b1-4)GlcNAc", "method_in_brief": "as §1"}, "[16]": {"molecular_target": "Neu5Ac(a2-6)Gal(b1-4)GlcNAc(b1-3)Gal(b1-4)GlcNAc(b1-2)Man(a1-3)[Neu5Ac(a2-6)Gal(b1-4)GlcNAc(b1-3)Gal(b1-4)GlcNAc(b1-2)Man(a1-6)]GalNAc", "method_in_brief": "as §1"}, "[17]": {"molecular_target": "Neu5Ac(a2-6)Gal(b1-4)GlcNAc(b1-3)Gal(b1-4)GlcNAc(b1-3)GalNAc", "method_in_brief": "as §1"}, "[18]": {"molecular_target": "Neu5Ac(a2-6)GalNAc(b1-4)GlcNAc6S", "method_in_brief": "as §1"}, "[19]": {"molecular_target": "Neu5Ac(a2-8)Neu5Ac(a2-3)[Gal(b1-3)GalNAc(b1-4)]Gal(b1-4)Glc", "method_in_brief": "as §1"}, "[20]": {"molecular_target": "Neu5Gc(a2-3)Gal(b1-3)[Fuc(a1-4)]GlcNAc", "method_in_brief": "as §1"}, "[21]": {"molecular_target": "Neu5Gc(a2-3)Gal(b1-4)[Fuc(a1-3)]GlcNAc", "method_in_brief": "as §1"}, "[22]": {"molecular_target": "Neu5Gc(b2-6)Gal(b1-4)GlcNAc", "method_in_brief": "as §1"}}, "note": "This excerpt belongs to a sample that is enriched for the strongest signals."}
{"binder": "B1", "values": [{"measurement": "glycan array binding signal (z-score)", "setting": "[1]", "value": -0.175}, {"measurement": "glycan array binding signal (z-score)", "setting": "[2]", "value": -0.666}, {"measurement": "glycan array binding signal (z-score)", "setting": "[3]", "value": 0.087}, {"measurement": "glycan array binding signal (z-score)", "setting": "Kdn(a2-6)Gal(b1-4)GlcNAc", "value": -0.352}, {"measurement": "glycan array binding signal (z-score)", "setting": "[4]", "value": -0.726}, {"measurement": "glycan array binding signal (z-score)", "setting": "MurNAc(b1-4)GlcNAc", "value": 1.79}, {"measurement": "glycan array binding signal (z-score)", "setting": "[5]", "value": 2.63}, {"measurement": "glycan array binding signal (z-score)", "setting": "[6]", "value": 2.09}, {"measurement": "glycan array binding signal (z-score)", "setting": "[7]", "value": 0.142}, {"measurement": "glycan array binding signal (z-score)", "setting": "[8]", "value": 1.31}, {"measurement": "glycan array binding signal (z-score)", "setting": "[9]", "value": -0.478}, {"measurement": "glycan array binding signal (z-score)", "setting": "[10]", "value": 1.1}, {"measurement": "glycan array binding signal (z-score)", "setting": "[11]", "value": -0.171}, {"measurement": "glycan array binding signal (z-score)", "setting": "[12]", "value": -0.319}, {"measurement": "glycan array binding signal (z-score)", "setting": "[13]", "value": -0.826}, {"measurement": "glycan array binding signal (z-score)", "setting": "[14]", "value": -0.204}, {"measurement": "glycan array binding signal (z-score)", "setting": "[15]", "value": -0.644}, {"measurement": "glycan array binding signal (z-score)", "setting": "[16]", "value": 0.167}, {"measurement": "glycan array binding signal (z-score)", "setting": "[17]", "value": 0.803}, {"measurement": "glycan array binding signal (z-score)", "setting": "[18]", "value": 0.66}, {"measurement": "glycan array binding signal (z-score)", "setting": "[19]", "value": -0.858}, {"measurement": "glycan array binding signal (z-score)", "setting": "[20]", "value": 0.294}, {"measurement": "glycan array binding signal (z-score)", "setting": "[21]", "value": 1.71}, {"measurement": "glycan array binding signal (z-score)", "setting": "[22]", "value": -0.479}]}
